Assay results from PubChem BioAssay.
Records with an inconclusive call do not appear. Active and inactive are the calls of the source. Cut-off read from the data, not from the text of the source, unless noted: active = inhibition above about 30%; inactive = the rest.

Columns and labels:
[1] = Her2 expression decrease, cell viability multiplex – SKBR3 breast tumor cells, AlphaScreen, ATP viability, primary screen (AID 461;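 active = Her2 level under about 52% in both replicate screens, with viability over 70% of control, limit read from the data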;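 for Her2 level: lower value means less Her2 protein in the cells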;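 for viability: percent of carrier control wells set as 100% viability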); conditions: SKBR3 Her2 protein level, 18-24 h, measured here: SKBR3 viability, ATP luminescence, at 10 µM
[2] = target: Receptor tyrosine-protein kinase erbB-2 (Homo sapiens) (UniProt P04626); assay: as above; conditions: 18-24 h, at 10 µM, stronger effect = lower value
[3] = reduced viability of SK-BR-3 breast cancer cells – cell-based, 24 h, human, pilot screen (AID 572;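 active = viability at or below 10% of carrier control in both of two separate runs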;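 note: compound exposure lasted between 18 and 24 h rather than exactly 24 h; 100% = carrier-treated control wells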); conditions: SK-BR-3 viability, CellTiter-Glo luminescence, at 10 µM, stronger effect = lower value
[4] = HUVEC growth inhibition – cell-based, human, primary screen (AID 575;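 active = viability at or below 30% in both replicate assays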;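 note: 100% = median of untreated cell wells with 0.1% DMSO on each plate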); conditions: HUVEC proliferation, CellTiter-Glo luminescence, 72 h; at 10 µM; stronger effect = lower value
[5] = H69AR cell proliferation blockers – human, duplicate replicates, primary screen (AID 580;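 active = viability at or under a set limit in both replicates, limit being median viability minus 3 SD, cut at about 48% in these data, passing the limit was not always enough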;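 note: 100% = mean luminescence of untreated wells and 0% = no signal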); conditions: H69AR lung tumor cells viability, ATP luminescence, 72 h; at 10 µM; stronger effect = lower value
[6] = MRP1 drug-resistance reversers in H69AR cells – cell-based, doxorubicin co-treatment, pilot screen (AID 601;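 active = viability loss from added drug above about 55%, and viability with drug at most 40%, in both replicates, limit read from the data, passing the limit was not always enough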); conditions: CellTiter-Glo, 72 h, at 10 µM; for differential viability (reversal): stronger effect = higher value
[7] = yeast transport mutant growth inhibition pilot in 384-well plates, post-Golgi transport modulator project (AID 636; in the data active = inhibition above about 31%); conditions: absorbance 615 nm, about 18 h, stronger effect = higher value
[8] = growth suppression of yeast trafficking mutant, preliminary HTS, modulators of trafficking downstream of Golgi apparatus project, 1536-format plate, OD 615 nm (AID 637); conditions: yeast transport mutant growth, absorbance 615 nm, 18 h; stronger effect = higher value
[9] = S. cerevisiae growth inhibition in permissive medium (OD615), pilot counter-assay for S. cerevisiae lifespan shortening project, permissive growth control (AID 705;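 active = growth inhibition above 25% in both replicates, a cutoff set 3 SD above the mean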); conditions: OD615, 24 h, at 10 µM, stronger effect = higher value
[10] = S. cerevisiae growth inhibition in restrictive medium, OD615, pilot screen, restrictive growth control, yeast lifespan reduction project (AID 706;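 active = growth inhibition above a set limit, 3 SD over mean compound inhibition, in both replicates, cut at about 43% in these data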;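 note: modified DeaD lifespan yeast strain shifted to restrictive glucose medium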); conditions: OD615, 48 h, at 10 µM, stronger effect = higher value
[11] = doxorubicin toxicity protection in MRP-1 cells – H69AR cells, CellTiter-Glo, duplicate, MRP-1 activator project, pilot screen (AID 807;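 active = viability increase at or above a cutoff of the median across tested compounds plus 3 SD, cut at about 8.5% in these data, passing the limit was not always enough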;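 note: compound pretreatment 18-22 h then 72 h combined with doxorubicin; 0% = doxorubicin alone and 100% = vehicle without doxorubicin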); conditions: H69AR viability with doxorubicin, CellTiter-Glo luminescence; at 10 µM; stronger effect = higher value
[12] = viability of HCT116 without oncogenic beta-catenin – human colon tumor cells, pilot screen (AID 823;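 active = cell viability at or below a set limit in both duplicate runs, the limit being the all-compound median minus 4 SD, cut at about 23% in these data, passing the limit was not always enough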;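 note: 0% = wells killed by 20 µM Hyamine and 100% = untreated DMSO cell wells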); conditions: HCT116 beta-catenin knockout viability, CellTiter-Glo, 60 h; at 10 µM; stronger effect = lower value
[13] = viability of PTEN-null HCT116 cells – cell-based, HCT116 clonal line, CellTiter-Glo, pilot screen (AID 824;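 active = viability at or below 27.92% in each of two runs, the all-compound median minus 4 SD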;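 note: 0% = 20 µM Hyamine control and 100% = vehicle cell control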); conditions: HCT116 PTEN-deleted viability, 60 h, at 10 µM, stronger effect = lower value
[14] = RAM pathway blockade in budding yeast – dse1pr::URA3 reporter, 5-FOA selection, pilot screen (AID 869;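 active = inhibition over a set limit, the all-compound mean plus 3 SD, in both replicate runs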;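 note: 0% = DMSO wells with no growth and 100% = 10 µM 1-NA-PP1 with full growth; RAM network block rescues cells from 5-FOA so hits raise OD615 growth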); conditions: S. cerevisiae dse1pr::URA3 5-FOA growth, OD615, 2 d; at 10 µM; stronger effect = higher value; strain carries analog-sensitive mutant Cbk1 kinase
[15] = RAM signaling pathway blockade in yeast – S. cerevisiae, Pdr1DBD-CYC8 efflux-inhibited sensitized strain, primary screen (AID 1298;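 active = RAM network inhibition above 8.4% in each of two replicates, 3 SD over the compound average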;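 note: 0% = DMSO untreated cells without growth and 100% = 10 µM 1-NA-PP1 full growth; higher means more yeast growth rescued from 5-FOA killing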); conditions: S. cerevisiae cbk1-as DSE1-URA3 strain, 5-FOA growth OD615, 2 d; at 50 µM; stronger effect = higher value
[16] = H69AR cells + 2 uM doxorubicin, measured here: viability with 2 uM doxorubicin, stronger effect = lower value
[17] = H69AR cells, compound alone cytotoxicity

Chain of Receptor tyrosine-protein kinase erbB-2 (Homo sapiens) (P04626 whole entry, looked up): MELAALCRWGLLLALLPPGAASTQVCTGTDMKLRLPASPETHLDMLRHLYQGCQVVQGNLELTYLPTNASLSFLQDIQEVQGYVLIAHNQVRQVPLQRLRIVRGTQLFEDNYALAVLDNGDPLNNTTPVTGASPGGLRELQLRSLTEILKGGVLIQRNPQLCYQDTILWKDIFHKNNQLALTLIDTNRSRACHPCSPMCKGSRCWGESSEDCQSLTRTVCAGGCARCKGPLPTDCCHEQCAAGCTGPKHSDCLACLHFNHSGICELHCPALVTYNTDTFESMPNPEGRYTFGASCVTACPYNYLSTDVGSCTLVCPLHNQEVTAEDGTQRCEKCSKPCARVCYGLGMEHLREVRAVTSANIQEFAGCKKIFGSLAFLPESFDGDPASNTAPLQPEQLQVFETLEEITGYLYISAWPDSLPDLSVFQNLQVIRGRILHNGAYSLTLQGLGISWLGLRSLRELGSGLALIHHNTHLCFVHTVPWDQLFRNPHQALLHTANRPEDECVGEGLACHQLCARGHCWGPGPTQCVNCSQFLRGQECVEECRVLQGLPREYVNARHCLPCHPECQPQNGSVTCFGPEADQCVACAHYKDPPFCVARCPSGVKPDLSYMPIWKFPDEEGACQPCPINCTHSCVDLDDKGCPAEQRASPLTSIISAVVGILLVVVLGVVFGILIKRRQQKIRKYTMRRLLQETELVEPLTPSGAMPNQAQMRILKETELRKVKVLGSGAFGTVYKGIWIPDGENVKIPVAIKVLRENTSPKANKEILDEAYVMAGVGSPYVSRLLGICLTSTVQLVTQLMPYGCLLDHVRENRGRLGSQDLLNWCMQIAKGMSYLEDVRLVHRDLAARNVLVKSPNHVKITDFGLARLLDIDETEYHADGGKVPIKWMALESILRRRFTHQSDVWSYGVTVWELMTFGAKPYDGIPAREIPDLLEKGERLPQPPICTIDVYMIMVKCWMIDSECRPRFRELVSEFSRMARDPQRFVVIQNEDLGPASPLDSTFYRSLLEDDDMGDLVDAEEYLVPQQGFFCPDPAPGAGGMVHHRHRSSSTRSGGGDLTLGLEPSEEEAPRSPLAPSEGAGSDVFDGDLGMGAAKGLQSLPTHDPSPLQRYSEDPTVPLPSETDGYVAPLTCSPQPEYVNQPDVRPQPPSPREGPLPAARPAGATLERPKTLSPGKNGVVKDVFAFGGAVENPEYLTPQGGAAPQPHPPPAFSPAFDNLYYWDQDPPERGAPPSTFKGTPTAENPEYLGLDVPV

COc1cc(C(=O)N2c3ccccc3CC2C)cc(OC)c1OC (configuration not stated)
81.8%: viability [6, 17]
91.3%: viability [6, 16]
inactive: Her2 level [2] 81.5% | viability [3] 102% | viability [4] 88.8% | viability [5] 81.8% | differential viability (reversal) ([6]; H69AR cells + 2 uM doxorubicin) -9.55% | inhibition [7] -4.59% | inhibition [8] -3.33% | growth inhibition [9] -3.11% | growth inhibition [10] -16.6% | viability increase [11] -4.64% | viability [12] 87.4% | viability [13] 83.8% | inhibition [14] 0.67% | RAM network inhibition [15] 6.34%
102%: viability [1]

CCOC(=O)N1CCN(Cc2nc3c(c(=O)n(C)c(=O)n3C)n2Cc2ccccc2)CC1
inactive: Her2 level [2] 106% | viability [3] 104% | viability [4] 96.3% | viability [5] 89.1% | differential viability (reversal) ([6]; H69AR cells + 2 uM doxorubicin) 10.5% | inhibition [7] -2.13% | inhibition [8] 2.62% | growth inhibition [9] -8.18% | growth inhibition [10] -4.35% | viability increase [11] -4.1% | viability [12] 97.3% | viability [13] 98% | inhibition [14] 0.61% | RAM network inhibition [15] 4.53%
78.7%: viability [6, 16]
104%: viability [1]
89.1%: viability [6, 17]

Cc1ccc(Cn2c(CN3CCOCC3)nc3c2c(=O)n(C)c(=O)n3C)cc1
99.6%: viability [6, 16]
inactive: Her2 level [2] 89.5% | viability [3] 80.5% | viability [4] 90.5% | viability [5] 102% | differential viability (reversal) ([6]; H69AR cells + 2 uM doxorubicin) 2.54% | inhibition [7] -5.14% | inhibition [8] 0% | growth inhibition [9] -18% | growth inhibition [10] -8.04% | viability increase [11] -4.67% | viability [12] 92.4% | inhibition [14] 2.71% | RAM network inhibition [15] 2.86%
102%: viability [6, 17]
80.5%: viability [1]

CCOC(=O)CN1C(=O)C(=O)c2cccc(C)c21
76%: viability [6, 17]
76.6%: viability [6, 16]
80%: viability [1]
inactive: Her2 level [2] 101% | viability [3] 80% | viability [4] 86.5% | viability [5] 76% | differential viability (reversal) ([6]; H69AR cells + 2 uM doxorubicin) -0.56% | inhibition [7] -1.54% | inhibition [8] -0.5% | growth inhibition [9] 0.235% | growth inhibition [10] -4.38% | viability increase [11] -4.97% | viability [12] 88.4% | viability [13] 92.4% | inhibition [14] 1.77% | RAM network inhibition [15] 1.05%
